“And” between values parts separate entries of the source, which are not always exact repeats. Equal entries are not always repeated. Among all 5,500 compounds or so, about 2,000 (36%) were called active. About 18% were inconclusive and are not listed. Cut-off read from the data, not from the text of the source: active = normalized growth mostly below about 0.91 (no sharp cut-off); inconclusive = no clear call, values can overlap the other calls; inactive = mostly above about 0.92. The list shows a part of the results.
Test: chemical genetic growth profiling, strain panel (AID 1159580);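 note: tested at 20 µM; growth read once vehicle control cultures reached saturation at 30 °C; 1 = growth at the plate median or of vehicle wells; lower values mean less growth of the strain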
Settings: S. cerevisiae deletion strains, growth OD

Measured: normalized growth

CCC(=O)OCC(=O)[C@@]1(OC(=O)CC)[C@@H](C)CC2C3CCC4=CC(=O)C=C[C@]4(C)C3(F)[C@@H](O)C[C@@]21C (stereo partly drawn)
active: locus YAL013W, strain DEP1, stronger effect = lower value 0.876 | locus YBR021W, strain FUR4, stronger effect = lower value 0.779 | locus YDL035C, strain GPR1, stronger effect = lower value 0.846 | locus YDL134C, strain PPH21, stronger effect = lower value 0.844 | locus YDR162C, strain NBP2, stronger effect = lower value 0.708 | locus YER167W, strain BCK2, stronger effect = lower value 0.881 | locus YGR135W, strain pre9, stronger effect = lower value 0.863 | locus YGR252W, strain gcn5, stronger effect = lower value 0.71 | locus YIL066C, strain RNR3, stronger effect = lower value 0.806
0.896 (active) and 0.998 (inactive): locus YHR030C, strain SLT2, stronger effect = lower value
inactive: locus YAL021C, strain ccr4, stronger effect = lower value 0.958 | locus YAL026C, strain drs2, stronger effect = lower value 1 | locus YAL030W, strain snc1, stronger effect = lower value 1 | locus YBL061C, strain skt5, stronger effect = lower value 1.01 | locus YBR009C, strain hhf1, stronger effect = lower value 0.999 | locus YBR023C, strain chs3, stronger effect = lower value 1.01 | locus YBR171W, strain sec66, stronger effect = lower value 1 | locus YBR229C, strain ROT2, stronger effect = lower value 0.925 | locus YBR231C, strain swc5, stronger effect = lower value 1.01 | locus YBR279W, strain paf1, stronger effect = lower value 1.01 | locus YCL011C, strain gbp2, stronger effect = lower value 0.988 | locus YCL016C, strain dcc1, stronger effect = lower value 1.01 | locus YCL029C, strain bik1, stronger effect = lower value 0.952 | locus YCL061C, strain MRC1, stronger effect = lower value 1.01 | locus YCL069W, strain vba3, stronger effect = lower value 0.996 | locus YCR088W, strain abp1, stronger effect = lower value 0.997 | locus YDL005C, strain med2, stronger effect = lower value 0.994 | locus YDL040C, strain nat1, stronger effect = lower value 1 | locus YDL074C, strain BRE1, stronger effect = lower value 0.793 | locus YDL101C, strain DUN1, stronger effect = lower value 0.95 | locus YDL185W, strain tfp1, stronger effect = lower value 0.927 | locus YDL192W, strain arf1, stronger effect = lower value 0.927 | locus YDR001C, strain nth1, stronger effect = lower value 0.991 | locus YDR069C, strain doa4, stronger effect = lower value 0.993 | locus YDR101C, strain arx1, stronger effect = lower value 0.948 | locus YDR137W, strain rgp1, stronger effect = lower value 1.01 | locus YDR150W, strain NUM1, stronger effect = lower value 0.974 | locus YDR159W, strain sac3, stronger effect = lower value 1.01 | locus YDR195W, strain ref2 1 | locus YDR297W, strain sur2, stronger effect = lower value 0.996 | locus YDR318W, strain mcm21, stronger effect = lower value 0.945 | locus YDR334W, strain swr1, stronger effect = lower value 1.01 | locus YDR335W, strain msn5, stronger effect = lower value 0.998 | locus YDR388W, stronger effect = lower value 0.947 | locus YDR392W, strain spt3, stronger effect = lower value 0.988 | locus YDR502C, strain sam2, stronger effect = lower value 0.926 | locus YEL003W, strain gim4, stronger effect = lower value 0.996 | locus YEL037C, strain rad23, stronger effect = lower value 0.987 | locus YEL061C, strain CIN8 (second series), stronger effect = lower value 0.989 | locus YEL061C, strain CIN8, stronger effect = lower value 0.935 | locus YER015W, strain faa2, stronger effect = lower value 0.995 | locus YER016W, strain bim1, stronger effect = lower value 1.01 | locus YER110C, stronger effect = lower value 0.952 | locus YER111C, strain swi4, stronger effect = lower value 0.999 | locus YER155C, strain BEM2 (second series), stronger effect = lower value 1.01 | locus YER155C, strain BEM2, stronger effect = lower value 0.963 | locus YFR010W, strain ubp6, stronger effect = lower value 0.993 | locus YGL078C, strain dbp3, stronger effect = lower value 0.975 | locus YGL086W, strain mad1, stronger effect = lower value 0.954 | locus YGL167C, strain pmr1, stronger effect = lower value 1 | locus YGL173C, strain kem1, stronger effect = lower value 1 | locus YGL227W, strain vid30, stronger effect = lower value 0.995 | locus YGL240W, strain doc1, stronger effect = lower value 1 | locus YGL248W, strain PDE1, stronger effect = lower value 0.943 | locus YGL253W, strain hxk2, stronger effect = lower value 1.03 | locus YHR013C, strain ard1, stronger effect = lower value 1.01 | locus YHR027C, strain rpn1, stronger effect = lower value 1 | locus YHR079C, strain IRE1 (second series), stronger effect = lower value 0.974 | locus YHR079C, strain IRE1, stronger effect = lower value 1.02 | locus YHR094C, strain hxt1, stronger effect = lower value 0.965 | locus YHR129C, strain ARP1, stronger effect = lower value 0.943 | locus YHR142W, strain chs7, stronger effect = lower value 0.988 | locus YHR200W, strain rpn10, stronger effect = lower value 0.929 | locus YIL073C, strain SPO22, stronger effect = lower value 0.825 | locus YIL125W, strain kgd1, stronger effect = lower value 0.971 | locus YIR030C, strain dcg1, stronger effect = lower value 0.959 | locus YJL092W, strain hpr5, stronger effect = lower value 0.996 | locus YJL095W, strain BCK1 (second series), stronger effect = lower value 1 | locus YJL115W, strain asf1, stronger effect = lower value 0.999 | locus YJL129C, strain trk1, stronger effect = lower value 0.951 | locus YJL134W, strain LCB3, stronger effect = lower value 0.961 | locus YJL154C, strain vps35, stronger effect = lower value 0.981 | locus YJL164C, strain tpk1, stronger effect = lower value 1 | locus YJL166W, strain qcr8, stronger effect = lower value 0.997 | locus YJL168C, strain set2, stronger effect = lower value 0.956 | locus YJL187C, strain SWE1 (second series), stronger effect = lower value 0.942 | locus YJL187C, strain SWE1, stronger effect = lower value 0.996
0.761 (active) and 1.01 (inactive): locus YJL095W, strain BCK1, stronger effect = lower value
